From PubChem BioAssay
WT yeast gro inh: growth inhibition of WT yeast, mitochondrial fusion screen. 2.1% of 190,000 active. mitochondrial fusion phenotypic screen, WT strain. inhibition, % at 10 µM; in the data active = inhibition above about 58%; tested in S. cerevisiae
Cl transport mod: KCC2 (human) Cl- transport modulation. AID 1456. KCC2 cells, thallium flux FluoZin-2 fluorescence. 2.2% of 190,000 active. B-score of Tl+ flux slope (higher = more flux/activation; lower = inhibition) at 10 µM;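 active = thallium flux slope and its plate-corrected score both differing from the plate sample mean at a set confidence after two filtering rounds, in either direction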;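 also: slope of fluorescence scaled to starting intensity during 10 to 20 s after thallium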
Target sequence (Q9H2X9 whole entry, looked up): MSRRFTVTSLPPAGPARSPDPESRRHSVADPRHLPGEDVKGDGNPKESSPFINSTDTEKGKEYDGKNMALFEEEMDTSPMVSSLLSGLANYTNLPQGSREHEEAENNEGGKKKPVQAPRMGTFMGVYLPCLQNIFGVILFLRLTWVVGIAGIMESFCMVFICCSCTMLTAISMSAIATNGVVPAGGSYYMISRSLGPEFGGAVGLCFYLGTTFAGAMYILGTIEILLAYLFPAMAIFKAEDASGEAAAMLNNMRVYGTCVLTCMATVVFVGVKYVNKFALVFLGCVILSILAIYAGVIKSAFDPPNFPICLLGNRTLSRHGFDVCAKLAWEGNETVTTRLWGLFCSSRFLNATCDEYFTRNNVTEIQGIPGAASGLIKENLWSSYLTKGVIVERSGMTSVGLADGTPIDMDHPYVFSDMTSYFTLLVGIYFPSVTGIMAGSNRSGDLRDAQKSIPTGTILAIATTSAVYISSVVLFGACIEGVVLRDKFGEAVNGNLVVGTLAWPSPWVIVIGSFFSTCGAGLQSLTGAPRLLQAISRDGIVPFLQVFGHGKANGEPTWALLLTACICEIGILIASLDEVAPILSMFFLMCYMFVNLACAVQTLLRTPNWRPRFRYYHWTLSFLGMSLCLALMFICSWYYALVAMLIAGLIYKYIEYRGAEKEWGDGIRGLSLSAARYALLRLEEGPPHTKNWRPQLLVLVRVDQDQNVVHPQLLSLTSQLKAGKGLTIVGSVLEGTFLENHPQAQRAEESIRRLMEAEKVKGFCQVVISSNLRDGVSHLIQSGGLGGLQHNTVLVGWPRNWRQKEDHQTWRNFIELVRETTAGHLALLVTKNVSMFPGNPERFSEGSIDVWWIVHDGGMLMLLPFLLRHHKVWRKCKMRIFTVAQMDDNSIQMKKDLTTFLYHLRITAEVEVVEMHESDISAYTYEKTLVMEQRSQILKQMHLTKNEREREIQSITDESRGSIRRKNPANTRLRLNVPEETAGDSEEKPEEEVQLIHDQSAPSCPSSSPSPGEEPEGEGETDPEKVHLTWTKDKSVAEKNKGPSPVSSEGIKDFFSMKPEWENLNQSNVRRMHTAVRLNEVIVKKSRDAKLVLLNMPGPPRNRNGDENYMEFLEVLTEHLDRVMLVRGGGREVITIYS
ROMK mod: modulators of human ROMK potassium channel | 2% of 130,000 active | AID 1918 | B-score at 10 µM | Tet-inducible ROMK, thallium flux fluorescence; actives lie on both sides;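 active = signal ratio slope over the read window, or its plate-corrected B-score, at least 3 SD from the plate mean, either direction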;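 also: B-score of the F/F0 ratio slope over 7 to 12 s after thallium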
INS promoter inh: TRM-6 insulin promoter activity inhibition; AID 1273; TRM-6 cells (human fetal islet line), insulin promoter-eGFP reporter, imaging; reporter expression induced with tamoxifen; inhibition, % at 2 µM; 0.9% of 130,000 active;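 active = inhibition above the mean plus 3 SD, with well images judged a real hit on visual review, cut at about 60% in these data, passing the limit was not always enough; inconclusive = inhibition over the cutoff but images rejected on review; inactive = inhibition not above the cutoff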
Lmaj promast: reduces viability of Leishmania major promastigotes | resazurin fluorescence viability | inhibition, % at 10 µM | 9% of 200,000 active; in the data active = inhibition above about 50%;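 also: promastigotes grown with compound for 44 hours at 28 °C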
Insulin prom up: MIN6 insulin promoter up-regulation; z-score at 5 µM; MIN6 insulin promoter-GFP reporter, high-content imaging; stronger effect = higher value; AID 1625; 0.3% of 190,000 active;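 active = z-score above 3 at 5 µM with at least 500 cells counted in the well; inconclusive = wells under 500 cells, flagged as cytotoxic or low count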
ROMK retest: confirmation of human ROMK potassium channel modulators | normalized thallium flux (F/F0 slope) at 10 µM | ROMK thallium flux, fluorescence ratio; stronger effect = lower value | 54% of 3,000 active | shares compounds with ROMK mod | AID 1917;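 active = Flux at 10 µM at least 3 SD below or above vehicle control mean in one or both replicates; inconclusive = no clear call, values can overlap the other calls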
Large screens that a line does not name were inactive (follow-up assays come after a bar, where shown). A selection: hits, their analogues and other compounds. The true share with any hit is near 12%.

Cc1cc(Cl)ccc1OC(C)c1nnc(N)s1 (stereo not given)	none
c1ccc(-n2nnnc2Cc2nnnn2-c2ccccc2)cc1	none (no result: INS promoter inh)
Cc1nn(C)cc1CN(C)C(=O)c1cc(-c2ccccc2)nc2ccc(Br)cc12	none (no result: INS promoter inh) | ROMK retest 0.058
Cc1ccc(-n2cc(CN3CCC(CO)(Cc4ccccc4)CC3)cn2)cc1	ROMK mod -5.2, Lmaj promast 80 (no result: INS promoter inh) | ROMK retest 0.059
Cn1c2ccccc2c(=O)c2c(=O)n(Cc3ccccc3)c(-c3ccc(F)cc3)nc21	none (no result: WT yeast gro inh, INS promoter inh, Lmaj promast)
CC1CCCC(C)N1C(=O)Cn1c(SCC(=O)NCc2ccc3c(c2)OCO3)nc2ccccc21 (stereo not given)	ROMK mod -3.9 (no result: Cl transport mod, INS promoter inh) | ROMK retest 0.061
COCc1cc(C)nc(SCC[N+](C)(C)CC(=O)Nc2cccc(C(F)(F)F)c2)c1C#N	ROMK mod -2.6 | ROMK retest 0.059
CN(C(=O)Cn1cc(C#N)c2ccccc21)c1ccccc1	none (no result: ROMK mod, INS promoter inh)
O=C(O)COn1c(-c2ccc(Cl)cc2)nc2ccc(Cl)cc21	none
Cc1cccc(S(=O)(=O)c2c(N)n(-c3ccccc3)c3nc4ccccc4nc23)c1	none
CCN(CC)C(=O)C1CCCN(c2ccc([N+](=O)[O-])cc2/C=N/NC(=O)c2ccc([N+](=O)[O-])cc2)C1 (stereo not given)	Lmaj promast 53 (no result: ROMK mod, Insulin prom up) | ROMK retest inconclusive
COc1cc2c(cc1NC(=O)CSCC(=O)O)oc1ccccc12	none (no result: ROMK mod)
C=CC[n+]1c(/C=C2\C=Cc3cc(C)ccc3N2CC)ccc2ccccc21	ROMK mod -3.4, Lmaj promast 100, Insulin prom up inconclusive | ROMK retest 0.053
Cc1ccc(C(=O)NNC(=O)C2CCN(Cc3ccc(Cl)c(Cl)c3)CC2)cc1	none (no result: ROMK mod)
CCOC(=O)CSC1=C(C#N)C(c2ccc(Cl)cc2)CC(=O)N1 (stereo not given)	none (no result: ROMK mod, INS promoter inh)
CC(C)(CN1CCC(Cc2ccccc2)CC1)NS(=O)(=O)c1ccccc1	none (no result: WT yeast gro inh, ROMK mod, INS promoter inh, Lmaj promast, Insulin prom up)
CCn1nnc(NC(=O)C(c2ccccc2)c2ccccc2)n1	ROMK mod -7.3 (no result: INS promoter inh) | ROMK retest inactive
O=C(NCc1ccccc1)c1onc(CSc2ccccc2)c1C(=O)NCC1CC1	none (no result: WT yeast gro inh, ROMK mod, INS promoter inh, Lmaj promast) | ROMK retest inactive
COC(=O)c1cccc(C(=O)Nc2cnc3ccccc3c2)n1	none (no result: ROMK mod) | ROMK retest 0.05
CCCCCCCCCn1c2c(c(=N)c3c1CCC3)CCC2	Lmaj promast 100, Insulin prom up inconclusive (no result: ROMK mod) | ROMK retest 0.043
Cc1ccc(Cn2ccc(=O)c(Cc3c(Cl)cccc3Cl)c2C)cc1	none (no result: Cl transport mod, ROMK mod) | ROMK retest 0.049
CCOC(=O)CSc1nnc2n1C(C)(C)Cc1ccccc1-2	none
O=C(O)/C(=C\c1ccccc1OC(F)F)Sc1nnc(-c2ccc(F)cc2)o1	ROMK mod -3 | ROMK retest 0.056
COc1ccc2nc3sc(C(=O)NCCN4CCc5ccccc5C4)cc3cc2c1	none
CCN1C(=C(C#N)C#N)C=Cc2cc(C)ccc21	none
CCn1c(=O)c2c3c(sc2n2c(=S)[nH]nc12)CCC3	ROMK mod 2.3 | ROMK retest inactive
COc1ccccc1-c1nn2c(-c3ccco3)nnc2s1	Lmaj promast 66.7 (no result: INS promoter inh) | ROMK retest 0.0567
CCCCCCNC(=O)CC(NS(=O)(=O)c1ccc(NC(C)=O)cc1)C(C)C (stereo not given)	none (no result: Cl transport mod, ROMK mod, INS promoter inh)
CCOc1cccc(-c2nnc3n2N=C(c2cc(OC)ccc2OC)CS3)c1	ROMK mod 3.8, Lmaj promast 66 | ROMK retest inactive
CCOc1ccc(/C=C/C(=O)c2c(O)c3ccccc3oc2=O)cc1	none (no result: ROMK mod, Insulin prom up) | ROMK retest 0.063
Cc1cccc(C)c1NC(=O)C(NS(=O)(=O)c1cccs1)c1ccccc1 (stereo not given)	none
Cc1ccc2nc(NC(=O)CSCC(=O)OCC(=O)c3ccccc3)sc2c1	none
Cc1cc(N2CCOCC2)ccc1/C=C\[N+](=O)[O-]	ROMK mod -4.5, Lmaj promast 70 | ROMK retest 0.05
CCOC(=O)CNC(=O)CSc1nc(-c2cccc(C)c2)ns1	none (no result: Cl transport mod, ROMK mod, INS promoter inh)
CCOC(=O)C(C)Oc1cccc2c(=O)n(CC(=O)NCc3ccco3)ccc12 (stereo not given)	none (no result: ROMK mod, INS promoter inh) | ROMK retest inactive
O=c1c2cc(Cl)ccc2nc(-c2ccc(Cl)c(Cl)c2)n1O	none (no result: WT yeast gro inh, Cl transport mod, ROMK mod, INS promoter inh, Lmaj promast) | ROMK retest 0.182
N#CC1=C(N)C(C#N)(C#N)[C@H](c2ccncc2)[C@H]2CN(C(=O)OCc3ccccc3)CC=C12	none (no result: INS promoter inh)
CC1(C)NC(=O)N(CCCCOc2ccc(Cl)cc2C=O)C1=O	ROMK mod 3.85, Lmaj promast 57.0 (no result: INS promoter inh) | ROMK retest inactive
Cc1ccc(NC(=O)Cn2c(=O)cnc3ccccc32)cc1S(=O)(=O)N(C)C	none
CCCN(CCC)c1ncnc2nc[nH]c12	none (no result: ROMK mod, INS promoter inh)
Cc1ccc(NC(=O)c2cc(N3C(=O)CCC3=O)ccc2N2CCOCC2)cc1	none (no result: ROMK mod, INS promoter inh)
O=C(COC(=O)C1CC2C=CC1C2)Nc1cccc(S(=O)(=O)N2CCOCC2)c1 (stereo not given)	none (no result: WT yeast gro inh, ROMK mod, INS promoter inh, Lmaj promast) | ROMK retest inactive
O=C(CSc1cccc[n+]1[O-])N1CCCCCC1	none (no result: INS promoter inh)
COC(=O)c1cc(C(=O)N2CCN(c3cccc(C)c3C)CC2)cc([N+](=O)[O-])c1	ROMK mod 2.83 (no result: INS promoter inh) | ROMK retest inconclusive
COc1ccc(C(CCN2CCOCC2)c2c(O)cc(OC)cc2OC)cc1 (stereo not given)	none (no result: WT yeast gro inh, ROMK mod, INS promoter inh, Lmaj promast)
O=C(/C(=C/c1ccncc1)n1ccnc1)c1ccc(Cl)cc1Cl	ROMK mod -7.9 (no result: WT yeast gro inh, INS promoter inh, Lmaj promast) | ROMK retest 0.03
CCSc1ncnc2c1sc1nc(-c3ccco3)c3c(c12)CC(C)(C)OC3	none (no result: ROMK mod) | ROMK retest inactive
CC(C)(CCl)C(=O)Nc1ccc(OC(F)(F)F)cc1	none (no result: ROMK mod)
Cc1cc(C)n(-c2ccc(C(=O)OCc3ccccc3)cc2)n1	none (no result: ROMK mod)
Cc1cc(NC(=O)c2cccc([N+](=O)[O-])c2)n(-c2ccccc2)n1	none
COc1ccc(NC(=O)c2cc(-c3ccco3)on2)cc1	none
Cc1cccc(N(C(=O)c2csnn2)C(C(=O)NC(C)(C)C)c2cccnc2)c1 (stereo not given)	ROMK mod 2.18 (no result: Insulin prom up) | ROMK retest inactive
CCOC(=O)C1=C(O)C(=O)N(CCCn2ccnc2)C1c1ccc(OC)cc1 (stereo not given)	none
Cc1cc(C)n(-c2nc(Nc3ccccc3C(F)(F)F)nc(-n3nc(C)cc3C)n2)n1	Lmaj promast 100 (no result: ROMK mod, INS promoter inh, Insulin prom up) | ROMK retest inconclusive
COc1ccc(OCC(=O)NNc2c3ccccc3nc3ccccc23)cc1	WT yeast gro inh 64 (no result: Cl transport mod, ROMK mod) | ROMK retest inconclusive
O=C(Nn1cnnc1)c1ccccc1CCc1ccccc1	none
Clc1ccc(OCCN2CCN(c3ncnc4sccc34)CC2)cc1	Insulin prom up inconclusive (no result: ROMK mod)
O=C(CN1C2=NCCN2c2ccccc21)c1ccc(Br)cc1	none (no result: INS promoter inh)
COC(=O)/C(=C/c1cn(C)c2ccccc12)[N+](=O)[O-]	none (no result: ROMK mod) | ROMK retest 0.042
O=S(=O)(c1cccc(Cl)c1)N1CCCC1	none (no result: ROMK mod)
CCn1c(/C=C/c2c(C)[nH]c3ccccc23)nc2ccccc2c1=O	none (no result: ROMK mod) | ROMK retest 0.047
